Assay outcomes as filed in PubChem.
VP16 counter – VP16 counterscreen qHTS for inhibitors of ROR gamma transcriptional activity; AID 2546, 2010; Potency, µM (doses to about 53.6 µM), for inactives: top-dose activity, negative = inhibition, actives largely listed as inhibitors; Drosophila S2 Gal4-VP16 UAS-luciferase, luminescence, 20 h; 310,000 compounds, 3.5% hits;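 further: Gal4-VP16 expression switched on by copper sulfate through the metallothionein promoter; on the % scale 0 is the no-effect control and ±100 the full control effect; nearly all actives have a fitted effect of over 50% in size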
TGFb inhibitor – qHTS for Inhibitors of TGF-b; Potency, µM (top dose mostly 46.1 µM), without a hit: top-dose activity, negative = inhibition, usual class: inhibitors; 410,000 compounds, 1.2% hits; HepG2 CAGA-GFP TGF-b/SMAD3 reporter, GFP fluorescence, 18 h; TGF-beta stimulated, 500 pg/mL final; AID 588855, 2011; further: on the % scale 0 is the no-effect control and ±100 the full control effect; nearly all actives have a fitted effect of over 65% in size
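TGF-beta reporter screen: HEPG2 CAGA-GFP, 1% FBS, 500 pg/mL TGF-beta final, 18 h; per-cell GFP summed per well; curves fitted and categorized by class.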
RORgamma inh – qHTS for inhibitors of ROR gamma transcriptional activity; Nuclear receptor ROR-gamma (Mus musculus), P51450; Drosophila S2 Gal4-RORgamma UAS-luciferase reporter, 20 h; Potency, µM (titrated, usually from 53.6 µM), without a hit: at the highest dose activity change, negative = inhibition, most hits filed as inhibitors; 310,000 compounds, 5.4% hits; AID 2551, 2010; further: on the % scale 0 is the no-effect control and ±100 the full control effect; nearly all actives have a fitted effect of over 60% in size
Target sequence (P51450 whole entry, looked up, the tested form may be a part): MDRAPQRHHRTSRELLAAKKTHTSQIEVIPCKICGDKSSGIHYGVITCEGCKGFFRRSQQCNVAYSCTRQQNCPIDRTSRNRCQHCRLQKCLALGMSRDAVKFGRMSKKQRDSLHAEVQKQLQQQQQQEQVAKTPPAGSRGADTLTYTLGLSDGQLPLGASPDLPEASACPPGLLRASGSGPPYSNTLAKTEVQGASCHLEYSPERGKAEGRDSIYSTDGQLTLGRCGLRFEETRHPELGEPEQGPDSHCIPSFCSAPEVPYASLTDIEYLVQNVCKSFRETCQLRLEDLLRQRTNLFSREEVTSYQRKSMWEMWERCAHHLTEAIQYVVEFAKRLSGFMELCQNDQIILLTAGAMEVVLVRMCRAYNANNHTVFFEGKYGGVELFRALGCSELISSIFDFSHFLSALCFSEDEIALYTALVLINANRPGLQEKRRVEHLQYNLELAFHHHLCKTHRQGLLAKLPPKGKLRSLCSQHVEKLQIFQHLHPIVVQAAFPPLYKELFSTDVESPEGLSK
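A Gal4/UAS one-hybrid system in insect cells: metallothionein-promoter Gal4–ROR gamma fusion plus Photinus luciferase reporter. Copper sulfate 700 uM final, 20 hr ambient incubation, luminescent detection after 10 min with reagent.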
HepG2 tox-1 – qHTS for Inhibitors of TGF-b: Cytotox Counterscreen. HepG2 CAGA-GFP viability, ATP luminescence, 18 h. 410,000 compounds, 0.76% hits. Potency, µM (doses to about 46.1 µM), inactives show at the highest dose activity change, negative = cytotoxicity, usual class: cytotoxic. AID 588856, 2011
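CellTiter-Glo luminescence gave cytotoxicity after 18 hours at 37 degrees C. The cells were HepG2 CAGA-GFP in 1% FBS DMEM, stimulated with 500 pg/mL TGF-beta after compound addition. %Activity was normalised to no-cell wells (complete cell-killing) and DMSO (no toxicity), and curves were fitted and classified.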
ATXN viability – Viability Counterscreen for Primary qHTS for Inhibitors of ATXN expression | Potency, µM (titrated, usually from 56.7 µM), hits mostly cytotoxic | 400,000 compounds, 0.49% hits | S2 cells (HEK-293 line with an ATXN2-luciferase reporter) viability, CellTiter-Fluor protease fluorescence, 24 h; further: nearly all actives have a fitted effect of over 40% in size
ATXN2 expr inh – Primary qHTS for Inhibitors of ATXN expression; HEK-293 ATXN2-luciferase reporter, luminescence, 24 h; Potency, µM (series often up to 57 µM), without a hit: at the highest dose activity change, negative = inhibition, actives largely listed as inhibitors; 360,000 compounds, 0.72% hits; AID 1745845, 2022; further: on the % scale 0 is the no-effect control and ±100 the full control effect; nearly all actives have a fitted effect of over 55% in size
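qHTS (up to 57 uM final) was run with 24 h compound exposure of reporter cells at 37 °C. Each well was multiplexed: SteadyGlo luminescence measured ATXN2-luciferase expression after a fluorogenic Gly-Phe-AFC viability readout (25 uM final).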
TGFb CAGA inh – qHTS for Inhibitors of TGF-b: Confirmation of Cherry Picks; 1,600 compounds, 63% hits; shares compounds with TGFb inhibitor; HepG2 CAGA-GFP TGF-b reporter, GFP fluorescence, 18 h; cells stimulated with TGF-beta, 500 pg/mL; Potency, µM (series often up to 46.1 µM), for the others: at the top dose activity, negative = inhibition, most hits filed as inhibitors; further: on the % scale 0 is the no-effect control and ±100 the full control effect; nearly all actives have a fitted effect of over 65% in size
HepG2 tox-2 – qHTS for Inhibitors of TGF-b: Cytotox Counterscreen for Cherry Picks; Potency, µM (highest dose often 46.1 µM), inactives show at the highest dose activity, negative = cytotoxicity, actives largely listed as inhibitors; shares compounds with TGFb inhibitor; HepG2 CAGA-GFP viability, ATP luminescence, 18 h; cells stimulated with TGF-beta, 500 pg/mL; 1,600 compounds, 27% hits; further: on the % scale 0 is the no-effect control and ±100 the full control effect; nearly all actives have a fitted effect of over 70% in size
CCL64 TGFb inh – qHTS for Inhibitors of TGF-b: CCL64 Cells Orthogonal Assay for Cherry Picks; shares compounds with TGFb inhibitor; Potency, µM (doses to about 46.1 µM), without a hit: at the top dose activity, negative = inhibition, most hits filed as inhibitors; CCL64 CAGA-GFP reporter, TGF-b stimulated, GFP fluorescence, 18 h; 1,600 compounds, 41% hits; AID 720536, 2013; further: nearly all actives have a fitted effect of over 65% in size
COP TGFb inh – qHTS for Inhibitors of TGF-b: Hit Validation in HepG2 Cells using COP promoter. shares compounds with TGFb inhibitor. 1,600 compounds, 3% hits. HepG2 COP-GFP TGF-b reporter, GFP fluorescence, 18 h; cells stimulated by added recombinant TGF-beta. Potency, µM (highest dose often 46.1 µM), for the others: top-dose activity, negative = inhibition, actives largely listed as inhibitors; further: nearly all actives have a fitted effect of over 70% in size
* hit, by the source's call; i = inactive; ? = inconclusive; / = not tested or not shown; [ ] = another dose, or the depositor's remark. Rows were chosen to be rich in hits. Some 6.3% of all compounds tested hit in one or more screens of this group. The call rests on the fitted dose curve; in most records, active means well fitted curve in the direction sought with a large enough effect; inconclusive means small, poorly fitted or top-dose-only effect, or another doubt; inactive means no such curve, though single readings can be large; an effect the other way counts as inactive or inconclusive. Potency means the concentration at half of the fitted maximal effect.

SMILES	VP16 counter	TGFb inhibitor	RORgamma inh	HepG2 tox-1	ATXN viability	ATXN2 expr inh	TGFb CAGA inh	HepG2 tox-2	CCL64 TGFb inh	COP TGFb inh
Cc1ccc(-c2c(C(=O)NCc3ccc(F)cc3)oc(=O)c3ccccc23)cc1	-1%	?	-9%	-35%	i	1%	?	-21%	-20%	-2%
Clc1ccc(/C=C/c2ccc3ccccc3n2)cc1Cl	/	?	/	-21%	/	/	/	/	/	/
COc1ccc2[nH]c(C(=O)N/N=C/c3ccc(O)cc3O)cc2c1	-9%	2%	?	1%	i	/	/	/	/	/
Cc1ccc(S(=O)(=O)NCCc2cn3ccsc3n2)c(C)c1	/	1%	/	3%	/	/	/	/	/	/
O=C(NCCc1ccccc1)c1cc(-c2ccc(Cl)cc2)on1	/	5%	/	3%	i	12%	/	/	/	/
COc1cc(O)cc(O)c1C(=O)/C=C/c1ccccc1	-11%	14µM*	?	-29%	?	?	21µM*	?	?	21%
O=C1CN(CC(=O)N2CCOCC2)c2ccccc2O1	-6%	/	20%	/	/	/	/	/	/	/
Cc1ccc(CN(Cc2ccco2)C(=O)c2oc3ccc(C)cc3c2C)cc1	/	?	/	-27%	i	4%	/	/	/	/
CCOC(=O)c1cc(-c2ccc(C)cc2)n(CCC(=O)NCCc2ccc(C)cc2)c1C	/	-9%	/	-4%	i	5%	/	/	/	/
CCN1CCN(c2cc(-c3ccc(F)cc3)c3c(n2)CCCCCC3)CC1	/	/	/	/	?	0%[25.6 µM]	/	/	/	/
O=C1C(Cl)=C(Nc2ccc3cn[nH]c3c2)C(=O)c2ccccc21	?	0.63µM*	7.1µM*	1.1µM*	14µM*	20µM*	1.6µM*	3.3µM*	4.6µM*	6.5µM*
COc1cccc(CN2CCC2(C)C(=O)Nc2cccc3cccnc23)c1F (configuration not stated)	/	10µM*	/	-44%	?	?	?	-12%	?	15%
CCC(=O)N1CCC1(C)C(=O)Nc1cccc2c1CCCC2 (configuration not stated)	/	-26%	/	-10%	i	-1%	/	/	/	/
O=C(NCCc1nnc2n1CCN(Cc1ccsc1)CC2)c1ccc(F)cc1	/	/	/	/	i	/	/	/	/	/
COc1ccc(-c2cn[nH]c2-c2ccc(OCc3ccc([N+](=O)[O-])cc3)cc2O)cc1OC	?	8.9µM*	?	-45%	i	/	21µM*	?	?	23%
Cc1ccc(-c2nc3ccccc3[nH]2)cc1NC(=O)/C=C/c1ccco1	-3%	-3%	16%	-8%	i	38%	/	/	/	/
O=C(CN1CCN(C(=O)C2CCN(C(=O)/C=C/c3ccccc3)CC2)CC1)Nc1ccc(F)cc1	/	-90%	/	-26%	i	7%	-24%	-1%	-2%	3%
OCCCNc1cc(-c2ccnc(Nc3cccc(Cl)c3)n2)ccn1	1µM*	0.28µM*	1.8µM*	-5%	?	0.16µM*	0.058µM*	0.23µM*	0.18µM*	26%
O=S(=O)(c1ccccc1C(F)(F)F)N1CCN(c2nc(-c3ccccc3)nc3ccccc23)CC1	/	-6%	/	-2%	/	/	/	/	/	/
COc1ccc(Nc2nc(N3CCCC3)nc3ccccc23)c(OC)c1	-15%	10µM*	-40%	-58%	20µM*	10µM*	?	?	?	66%
COc1ccc(-c2[nH]ncc2-c2ccc(Cl)cc2)c(O)c1	?	10µM*	8.9µM*	-61%	i	5%	?	-20%	?	24%
O=S(=O)(c1cccc(C(F)(F)F)c1)N1CCN(c2nc(-c3ccccc3)nc3ccccc23)CC1	/	9%	/	-7%	/	/	/	/	/	/
O=C(CN(CCc1ccccc1)S(=O)(=O)c1ccc(Cl)cc1)N/N=C/c1ccc2c(c1)OCO2	-26%	?	-33%	7%	?	-39%	?	-24%	0%	-23%
Cc1ccc(NC(=O)c2cc(S(=O)(=O)NCCC3=CCCCC3)ccc2F)cc1	?	11µM*	?	-9%	?	-14%	18µM*	?	26µM*	36%
Brc1ccc(/C=N/Nc2ccccc2)cc1	3%	-14%	25%	-12%	i	19%	/	/	/	/
O=C(O)/C=C/c1ccccc1	-2%	/	7%[10 µM]	/	/	/	/	/	/	/
CC(=O)Nc1ccc(NC2=C(Cl)C(=O)c3ccccc3C2=O)cc1	-8%	3.5µM*	?	3.5µM*	/	?	5.2µM*	15µM*	2.9µM*	?
CC(C)c1ccccc1NC(=O)Cn1c(/C=C/c2ccccc2)nc2ccccc21	-28%	10µM*	-13%	13µM*	?	-15%	-24%	?	?	-10%
